These results are taken from PubChem BioAssay AID2730 (National Center for Advancing Translational Sciences (NCATS), 2010).

The list shows a part of the results. Inconclusive results are not listed. Active and inactive are the calls of the source. Calls follow the shape of the dose curve; as a rule, active = well fitted inhibition curve with a large enough effect; inconclusive = small, poorly fitted or top-dose-only effect; inactive = no such curve, though single readings can be large or run the other way.

A short description of this assay: High Content Assay for Compounds that inhibit the Assembly of the Perinucleolar Compartment: Confirmation of PNC Inhibition. To be noted: PC3M PTB-GFP, PNC prevalence imaging, 16 h; series mostly up to 46.1 µM. The text has this: High Content Assay for Compounds that inhibit the Assembly of the Perinucleolar Compartment NIH Chemical Genomics Center [NCGC] NIH Molecular Libraries Probe Centers Network [MLPCN] MLPCN Grant: MH082371-01A2 Assay Submitter (PI): Sui Huang, Northwestern University, Feinberg School of Medicine, Cell and Molecular Biology, Chicago, Illinois. The perinucleolar compartment (PNC) is a non-membrane-bound nuclear subdomain that is associated with but structurally distinct from the nucleolus. The PNC is a heritable trait, in which the number of PNCs per cell in daughter cells often mimics that of their mother cells. The PNC is heterogeneous in shape, is stable through interphase, disassembles during mitosis, and reassembles in early G1. The PNC is concentrated with newly synthesized RNA polymerase III (pol III) RNAs (MRP RNA, RNAse P H1 RNA, hY RNAs[hY1, 2, 5], Alu RNA, and SRP [7SL] RNA) and RNA binding proteins (nucleolin, PTB, CUG-BP, KSRP, Raver1, Raver2, and Rod). […] Extensive in vitro studies have shown that the PNC is unique to tumor cells and preferentially forms in tumor cells derived from solid tissues. Examination of cancer cell lines from various origins and malignant capacities has shown that PNC prevalence correlates with the malignancy of tumors and has the potential to be developed as a pan-cancer prognostic marker. […] Although the PNC is associated with a DNA locus and a handful of components have been identified, much remains to be investigated regarding the structure and function of the PNC and its mechanistic link to cancer. We have previously shown that PNC prevalence reduction is a valid strategy to identify compounds that can be used to study the structure and function of the PNC. It is necessary, however, to create a screening platform that is able to test a large number of compounds in an automated fashion. Here we report the development and robustness of an automated whole-cell phenotypic image-based screening assay that is capable of identifying such compounds. Compounds active in the primary screen were then re-screened in concentration-response to confirm activity.
PNC High Content Imaging Assay Procedure: 1. Cells at a density of 75-90% confluency in T175 flasks were harvested using 7 ml TrypLE Express cell dissociation reagent. After dissociation (5 minutes room temperature incubation) 10 ml of complete media was added to the TrypLE/cell suspension. The liquid was transferred to a 50 ml Conical tube and cells were pelleted at 1000 RPM for 5 min. Supernatant was removed and cells were resuspended to a final density of 150-200 cells/ul in complete media. 2. Cells were plated in 5 ul volume (750-1000 cells/well) into 1536 well Black uclear Aurora Low Base plates and allowed to recover and adhere at 37 C in a humidified 5% CO2 incubator for 4 hours. 3. After 4 hour incubation, compound libraries (23 nl of […] in columns 5-48) were transferred to the plates in duplicate using a 1536 well pintool. Camptothecin positive control (59 uM final) was added to column 2 and 1:3 dilutions of camptothecin was added to column 3. DMSO negative controls were present in columns 1 and 4. 4. After a 16 hour incubation in the 37 C incubator, cells were fixed by the addition of 4 ul of 6% EM grade paraformaldehyde (containing 0.1% triton X 100) directly to the cells. The plates were incubated at room temperature for 20 minutes. […]
On to `COC(=O)C1=C(C)N(c2ccc(Br)cc2)C(=O)/C1=C\c1ccco1`, for which the Potency entry was “inactive”. Turning to `Cn1c2ccccc2c(=O)c2c(=O)n(Cc3ccco3)c(COc3ccccc3)nc21`, the Potency is 11.2 µM (active). To `CCOC(=O)c1c(-c2cccc(C)c2)csc1NC(=O)c1c(-c2ccccc2)noc1C` belongs 2.51 µM (active); to `COC(=O)c1ccc(CSc2ccccc2C)o1`, “inactive”. To `N=c1c2c(-c3ccccc3)c(-c3ccccc3)n(Cc3ccccc3)c2ncn1CCCO` belongs 4.47 µM (active).
